Assay outcomes from PubChem BioAssay.
Shown are actives, neighbours in structure and some others; about 10% of the full set was active somewhere.
BAZ2B block: qHTS Assay for Inhibitors of BAZ2B. Bromodomain adjacent to zinc finger domain protein 2B (Homo sapiens), Q9UIF8. AlphaScreen BAZ2B-H3K14Ac peptide displacement. Potency, µM (highest dose often 114 µM), most hits filed as inhibitors. hit rate 4.4% among 360,000; note: nearly all actives have a fitted effect of over 60% in size
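Inhibition is scored as reduced AlphaScreen emission. The BAZ2B/b-H3(5-23)K14Ac complex (50 nM each) in PBS pH 7.4, 0.01% Tween-20 meets compound (up to 110 uM) for 30 min at RT before bead addition.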
G9a inh: qHTS Assay for Inhibitors of Histone Lysine Methyltransferase G9a; Histone-lysine N-methyltransferase EHMT2 (Homo sapiens), Q96KQ7; G9a H3K9 monomethylation, AlphaScreen, 2 h; Potency, µM (highest dose often 102 µM), hits mostly inhibitors; hit rate 8.8% among 350,000; AID 504332, 2011; note: nearly all actives have a fitted effect of over 75% in size
Target sequence (Q96KQ7 913-1193 limits assumed): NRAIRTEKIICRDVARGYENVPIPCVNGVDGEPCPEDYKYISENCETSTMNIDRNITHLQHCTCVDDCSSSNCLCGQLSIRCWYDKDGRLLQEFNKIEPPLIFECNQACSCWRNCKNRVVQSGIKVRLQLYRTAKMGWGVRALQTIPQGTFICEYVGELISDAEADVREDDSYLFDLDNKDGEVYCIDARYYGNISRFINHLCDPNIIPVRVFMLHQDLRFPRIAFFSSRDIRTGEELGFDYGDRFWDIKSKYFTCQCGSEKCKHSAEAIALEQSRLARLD
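AlphaScreen read-out: biotin-H3K9 peptide (500 nM) methylation by 20 nM enzyme with 20 uM SAM, 2 h at room temperature after 15 min compound preincubation; anti-monomethyl H3K9 antibody plus donor/acceptor beads, 10 min dark.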
Six1-Eya2 inh: qHTS Assay for Inhibitors of the Six1/Eya2 Interaction | AlphaScreen GST-Six1/His-Eya2 binding, biochemical; hits give low values | Homeobox protein SIX1 (Homo sapiens) + Protein phosphatase EYA2 (Homo sapiens), … | hit rate 0.56% among 360,000 | AID 651725, 2012 | activity change, % (concentration not given with the values); in the data active = activity change below about -65%; inconclusive = mostly about -30% to -63%
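Homogeneous AlphaScreen proximity assay pairing GST-Six1 with His-tagged Eya2 (added as 5X mix: 250 nM and 500 nM) in 50 mM Tris pH 8.0, 300 mM NaCl, 1 mM TCEP. Glutathione donor and nickel acceptor beads; 1 h, 37 °C, dark.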
JMJD2A Tudor inh: qHTS Assay for Inhibitors of JMJD2A-Tudor Domain | hit rate 4.4% among 390,000 | Potency, µM (series often up to 114 µM), hits mostly inhibitors | AID 504339, 2011 | AlphaScreen JMJD2A-Tudor / H3K4me3 peptide binding; note: nearly all actives have a fitted effect of over 50% in size
HP1b binding inh: HTS for Inhibitors of HP1-beta Chromodomain Interactions with Methylated Histone Tails | Chromobox protein homolog 1 (Homo sapiens), P83916 | AID 540317, 2011 | hit rate 0.56% among 390,000 | Potency, µM (highest dose often 114 µM), usual class: inhibitors | AlphaScreen HP1-beta / biotin-H3K9me3 peptide binding; note: nearly all actives have a fitted effect of over 70% in size
Target sequence (P83916 whole entry, looked up): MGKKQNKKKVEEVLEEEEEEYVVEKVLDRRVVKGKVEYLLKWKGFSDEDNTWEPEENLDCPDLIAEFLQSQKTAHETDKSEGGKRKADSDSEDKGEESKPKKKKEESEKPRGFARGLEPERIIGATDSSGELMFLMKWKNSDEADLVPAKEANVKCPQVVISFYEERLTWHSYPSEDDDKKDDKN
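Compound inhibition of the preformed complex between 50 nM HP1-beta and 50 nM biotinylated H3K9me3 peptide was read by AlphaScreen. Buffer was PBS pH 7.4 with 0.01% Tween-20. Incubations ran 30 min at room temperature, with 10 ug/mL donor/acceptor beads.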
CtBP-E1A blk: qHTS Assay for Inhibitors of the CtBP/E1A Interaction; AlphaScreen GST-E1A/His-CtBP binding, 1536-well; hits give low values; hit rate 0.49% among 340,000; activity change, % (concentration not given with the values); in the data active = activity change below about -65%; inconclusive = mostly about -30% to -63%
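GST-E1A and His-tagged CtBP (125 nM each as 5X stock) were preincubated with pin-transferred compound for 2 h at 37 °C in the dark, then glutathione donor and nickel acceptor beads were added for 1 h before AlphaScreen reading.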
Hits are given with their value; – = inactive; ? = inconclusive; · = no result shown; [ ] = remark or other dose. Unless noted, calls come from the whole dose curve; as a rule, active = well fitted inhibition curve with a large enough effect; inconclusive = small, poorly fitted or top-dose-only effect; inactive = no such curve, though single readings can be large or run the other way.

SMILES	BAZ2B block	G9a inh	Six1-Eya2 inh	JMJD2A Tudor inh	HP1b binding inh	CtBP-E1A blk
C[N+]1(CCCCC[N+]2(C)CCCC2)CCCC1	·	–	·	·	·	·
CN(C)CCN(C(=O)c1ccco1)c1nc2c(F)cc(F)cc2s1	–	–	·	–	–	·
CCN(CC)C(=O)CSc1nnc(-c2ccco2)n1Cc1ccco1	–	40µM	–	–	–	–
Cc1ccc2ccc(C(Nc3ccccc3)c3ccc(Cl)cc3)c(O)c2n1 (stereo not drawn)	·	·	–	·	·	–
CCS(=O)(=O)N1CCC(n2c(C(F)(F)F)nc3cccnc32)CC1	–	–	·	–	–	·
Cc1ccc(N/N=C2\CCS(=O)(=O)c3sccc32)cc1	?	8.9µM	–	?	–	–
COc1ccc(C(=O)c2c(C)c3ccccc3n2CC(O)CNC(C)C)cc1 (stereo not drawn)	–	45µM	–	–	–	–
CCOC(=O)c1cccc(NS(=O)(=O)c2cc(-c3cnc(C4CC4)o3)ccc2C)c1	–	–[12.7 µM]	·	–	–	·
CC1=C(C(=O)OC(C)C)C(c2cccs2)N2C(=O)C(C)SC2=N1 (stereo not drawn)	–	–	–	79.4µM	–	–
c1csc(CNc2ccnc(-c3ccc4c(c3)OCO4)n2)c1	·	–[0.501 µM]	·	·	·	·
Cc1ccc(C)c(CN2CCCNC2=O)c1	?	44.7µM	–	–	–	–
O=C(NCc1ccc(F)cc1Cl)c1cc(=O)[nH]c2ccc(S(=O)(=O)N3CCCCC3)cc12	–	–	·	–	–	·
Cc1ccc(S(=O)(=O)N2CCCc3cc(NS(=O)(=O)c4cc(F)ccc4F)ccc32)cc1	–	–	·	–	–	·
COC(=O)c1cnc(NNS(=O)(=O)c2ccc(Cl)cc2)nc1C(F)(F)F	–	35.5µM	–	–	–	–
Cc1c(N2C(=O)/C(=C\c3ccccc3O)SC2=S)c(=O)n(-c2ccccc2)n1C	–	1.78µM	–	17.8µM	?	–
COc1cccc2c1Oc1ncccc1N(C(=O)CCC(=O)NCc1ccc(N(C)C)cc1)C2	–	?	·	–	–	·
CC1CCCN(CC(=O)Nc2ccc(S(=O)(=O)NC3CCCCC3)cc2)C1 (stereo not drawn)	–	?	–	–	–	–
Cc1c(C(=O)N2CCC(C)CC2)c(S(=O)(=O)NCc2ccccc2)c(C)n1C	–	–	·	–	–	·
Cc1ccc(NC(=O)c2oc3ccc4c(c3c2C)C(=O)CC(C)(C)O4)c(C)c1	–	–	·	–	–	·
COC(=O)c1sc(N2C(=O)C(O)=C(C(=O)c3ccc(C)o3)C2c2cccs2)nc1C (stereo not drawn)	–	10µM	–	?	–	–
COc1cccc(-c2cc(C(=O)Nc3ccc([N+](=O)[O-])cn3)c3ccccc3n2)c1	?	7.94µM	–	–	–	–
O=S(=O)(c1cccc(Cl)c1Cl)N1CCN(C(=S)NCCCN2CCOCC2)CC1	50µM	35µM	–	1.6µM	28µM	–
O=C(CCS(=O)(=O)c1ccc(Br)s1)Nc1ccccc1Br	–	50.1µM	–	–	–	–
S=C(NCCCN1CCOCC1)N1CCN(c2nc(-c3ccccc3)cs2)CC1	?	56µM	–	?	–	–
Oc1[nH]c(=S)sc1C=C1N=c2ccccc2=N1	–	?	–	–	–	–
CCC(=O)N(Cc1cc(=O)[nH]c2ccccc12)c1ccccc1	–	·	–	?	–	–
Cc1ccc(-c2nc3c(c(SCC(=O)Nc4cccc(C(=O)O)c4)n2)Cc2cccc(C)c2O3)cc1	7.08µM	10µM	·	3.16µM	?	·
Cc1cccc(-c2nnc(SCCC(=O)O)o2)c1	–	?	·	–	–	·
Cc1ccc(NC(=O)c2cc(N3C(=O)C=CC3=O)ccc2N2CCOCC2)cc1	?	1µM	–	11µM	?	–
